Laboratory results taken from PubChem BioAssay.
Active and inactive are the calls of the source.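 Rule for the calls, unless noted: active = visual image review flags a hit and inhibition of aggregation exceeds 20%; inconclusive = visual hit but inhibition at or below 20%; inactive = no hit on visual image review.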

Key:
[1] = inhibitors of TNFa-induced NFkB p65 translocation, primary screen, imaging, HUVEC, MLSMR starter and 10KST1 sets (AID 438;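 active = inhibition above 20% together with a positive visual image hit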;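 note: compound added about 3h40 before a 20 min TNFalpha stimulation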;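 for inhibition: signal is the nuclear over cytoplasmic p65 intensity ratio per well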); settings: HUVEC TNFa-induced p65 nuclear translocation; cell count: measured here: nuclei count (cytotoxicity indicator), at 2.08 µM; inhibition: at 2 µM, stronger effect = higher value, 0% TNFa-plus-vehicle, 100% no-TNFa wells
[2] = reduction of polyQ htt aggregates in cells – imaging, exon1htt(103Q)mCFP cells, high-content imaging, primary screen (AID 483); settings: exon1htt(103Q)mCFP cell line, aggregate imaging, at 2 µM; inhibition of aggregation: stronger effect = higher value; nuclei count: measured here: cell count, toxicity;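 note: compound exposure lasted 3 days before fixation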;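 for nuclei count: percent of the per-plate median nuclei count of sample wells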
[3] = endothelial E-selectin expression blockers – imaging, HUVEC, immunofluorescence, MLSMR starter and 10KST1 sets, primary screen (AID 487;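 active = visually confirmed hit in the image check and inhibition above 20%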;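 for inhibition: signal is fraction of cell area covered by stained E-selectin grains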;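 for nuclei count: 100% = median nuclei count of all wells on the same plate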); settings: HUVEC TNFalpha-induced E-selectin immunofluorescence imaging, at 2 µM; inhibition: stronger effect = higher value; nuclei count: measured here: cell number, toxicity
[4] = target: Voltage-gated potassium channel subunit beta-2 (Rattus norvegicus) (UniProt P62483); assay: inhibitors of rat Kvbeta2 reductase activity – biochemical, NADPH fluorescence, primary screen (AID 622;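 active = fluorescence slope higher than the sample average by over 3 SD, cut at about -0.22 in these data, passing the limit was not always enough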;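 note: slope of raw intensity against log time taken from 70 to 1610 s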); settings: recombinant KvBeta, 4-cyanobenzaldehyde reduction, at 10 µM, stronger effect = higher value
[5] = target: Voltage-gated potassium channel subunit beta-2 (Rattus norvegicus) (UniProt P62483); assay: enhancers of rat Kvbeta2 NADPH turnover – biochemical, NADPH fluorescence, primary screen (AID 623;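 active = NADPH fluorescence slope more negative than the mean of all samples by about 3 SD, 99.7% confidence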;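 note: fluorescence intensity change per second fitted from 20 to 320 s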); settings: Recombinant KvBeta, NADPH fluorescence decrease slope, 10 min; at 10 µM; stronger effect = lower value
[6] = target: Alpha-2C adrenergic receptor (Homo sapiens) (UniProt P18825); assay: compounds altering alpha2C-coupled GIRK flux – cell-based, HEK293 alpha2C/GIRK1/2, thallium flux, primary screen (AID 624;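 active = fluorescence slope after compound addition differing from the mean of all screened samples at 99.7% confidence, in either direction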;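 note: slope of fluorescence ratio to pre-addition baseline per second over 15 to 24 s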); settings: thallium flux BTC fluorescence, at 10 µM, actives lie on both sides
[7] = blockers of RIG-like receptor reporter activation – cell-based, Sendai virus stimulus, luciferase, 10K MLSCN set, TLR/RLR signaling modifier project, primary screen (AID 602276;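 active = inhibition at or above 50% at 10 µM; inactive = inhibition below 50%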;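 note: firefly luciferase from ISG56 promoter only with Renilla not read in this screen; 0% = Sendai virus plus DMSO and 100% = medium plus DMSO without virus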); settings: HEK293 RL24 IRF3 luciferase reporter, at 10 µM, stronger effect = higher value
[8] = TLR3 IRF3 reporter activation blockers – cell-based, poly I:C stimulus, luciferase, 10K MLSCN set, primary screen (AID 602277;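 active = inhibition of the reporter signal at or above 50%; inactive = inhibition below 50%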); settings: HEK293-TLR3 RL24 IRF3 luciferase reporter, at 10 µM, stronger effect = higher value

Sequence of Voltage-gated potassium channel subunit beta-2 (Rattus norvegicus) (P62483 whole entry, looked up): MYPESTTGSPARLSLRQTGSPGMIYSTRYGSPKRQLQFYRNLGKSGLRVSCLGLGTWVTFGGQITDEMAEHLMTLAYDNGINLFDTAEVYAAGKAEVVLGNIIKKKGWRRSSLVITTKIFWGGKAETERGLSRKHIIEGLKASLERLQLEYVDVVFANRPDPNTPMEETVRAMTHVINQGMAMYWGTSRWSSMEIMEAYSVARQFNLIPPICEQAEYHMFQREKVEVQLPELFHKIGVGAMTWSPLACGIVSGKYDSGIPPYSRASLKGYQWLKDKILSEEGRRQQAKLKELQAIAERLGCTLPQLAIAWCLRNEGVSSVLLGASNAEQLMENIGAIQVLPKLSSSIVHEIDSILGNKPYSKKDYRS
Sequence of Alpha-2C adrenergic receptor (Homo sapiens) (P18825 whole entry, looked up): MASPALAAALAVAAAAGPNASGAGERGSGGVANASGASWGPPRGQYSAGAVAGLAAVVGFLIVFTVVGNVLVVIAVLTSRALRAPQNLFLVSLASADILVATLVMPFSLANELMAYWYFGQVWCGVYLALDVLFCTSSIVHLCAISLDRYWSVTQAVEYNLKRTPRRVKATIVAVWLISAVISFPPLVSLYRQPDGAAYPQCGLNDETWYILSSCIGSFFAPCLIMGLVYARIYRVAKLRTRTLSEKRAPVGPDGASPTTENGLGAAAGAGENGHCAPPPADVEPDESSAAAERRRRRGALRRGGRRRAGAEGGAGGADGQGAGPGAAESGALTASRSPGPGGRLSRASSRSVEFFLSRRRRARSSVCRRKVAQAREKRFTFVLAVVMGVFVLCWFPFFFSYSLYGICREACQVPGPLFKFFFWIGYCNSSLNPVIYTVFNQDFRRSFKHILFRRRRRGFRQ

Row | SMILES | cell count [1] | inhibition [1] | inhibition of aggregation [2] | nuclei count [2] | inhibition [3] | nuclei count [3] | fluorescence slope [4] | NADPH fluorescence slope [5] | slope [6] | inhibition [7] | inhibition [8]
1 | CC(C)CCNC(=O)C1CCN(C(=O)N(C)C)CC1 | 556 | 7% (inactive) | 13.3% (inactive) | 53.8% | -28.5% (inactive) | 104% | -0.359 (inactive) | -4.6e-05 (inactive) | 0.00555 (inactive) | 8.09% (inactive) | 19.5% (inactive)
2 | CCCc1nnc2n1N=C(c1ccc(OC)c(OC)c1)CS2 | 321 | -12.4% (inactive) | -0.1% (inactive) | 83.3% | 12.3% (inactive) | 99.3% | -0.584 (inactive) | -5.6e-05 (inactive) | 0.00347 (inactive) | 16.9% (inactive) | 37.3% (inactive)
3 | CCCC(=O)Nc1cc(C)c2c(=O)oc3ccccc3c2n1 | 627 | -24.4% (inactive) | -6.5% (inactive) | 97.4% | -37.2% (inactive) | 121% | -0.447 (inactive) | -7.8e-05 (inactive) | 0.0057 (inactive) | -9.8% (inactive) | -24.7% (inactive)
4 | CCCS(=O)(=O)N1CCCC(C(=O)NC(C)c2ccc3c(c2)OCCO3)C1 (stereo not drawn) | 719 | -10.9% (inactive) | 0.2% (inactive) | 101% | -26.6% (inactive) | 100% | -0.475 (inactive) | 1.2e-05 (inactive) | 0.00535 (inactive) | 9.72% (inactive) | 13.6% (inactive)
5 | Cc1ccc(-c2nnn(CC(=O)N(Cc3cccs3)C(C(=O)NC(C)(C)C)c3ccc(C)o3)n2)o1 (stereo not drawn) | 675 | -4% (inactive) | -2.3% (inactive) | 136% | -20.1% (inactive) | 137% | -0.361 (inactive) | -2.9e-05 (inactive) | 0.00454 (inactive) | 16.3% (inactive) | 20.6% (inactive)
6 | COc1cccc(NC(=O)NC2(C(F)(F)F)Oc3ccccc3O2)c1 | 684 | -12.7% (inactive) | 0% (inactive) | 105% | -125% (inactive) | 120% | -0.476 (inactive) | -0.000362 (inactive) | 0.00501 (inactive) | 12.9% (inactive) | 24.9% (inactive)
7 | CCN(C(=O)COC(=O)c1cc(C)n(-c2ccc(F)cc2)c1C)C1CCS(=O)(=O)C1 (stereo not drawn) | 496 | -3.4% (inactive) | -3.9% (inactive) | 114% | -35.5% (inactive) | 115% | -0.537 (inactive) | 3.5e-06 (inactive) | 0.00451 (inactive) | 13.2% (inactive) | 13% (inactive)
8 | CCc1nn(CC(=O)N2CCN(Cc3ccc4c(c3)OCO4)CC2)c(=O)c2cc3occc3n12 | 341 | 1.7% (inactive) | -11.1% (inactive) | 90.2% | -0.9% (inactive) | 105% | -0.353 (inactive) | -1.6e-05 (inactive) | 0.00432 (inactive) | -5.95% (inactive) | -24.9% (inactive)
9 | O=C(O)C1CC=CCC1C(=O)Nc1cccc(C(=O)N2CCCCC2)c1 (stereo not drawn) | 419 | 6.1% (inactive) | -11.9% (inactive) | 109% | -158% (inactive) | 115% | -0.427 (inactive) | -4.3e-05 (inactive) | 0.00595 (inactive) | 0.562% (inactive) | -0.512% (inactive)
10 | Cc1ccc2c(c1C)NC(=O)C2(O)CC(=O)c1ccc2c(c1)OCO2 (stereo not drawn) | 788 | 0.6% (inactive) | 34.5% (inactive) | 96.2% | -44% (inactive) | 110% | -0.472 (inactive) | -5.3e-05 (inactive) | 0.00591 (inactive) | 11.2% (inactive) | 25.3% (inactive)
11 | CCc1ccc(C=NC23CN4CN(CN(C4)C2)C3)s1 | 319 | -14.4% (inactive) | -5.7% (inactive) | 106% | -41.8% (inactive) | 122% | -0.438 (inactive) | 5.9e-05 (inactive) | 0.00606 (inactive) | -1.05% (inactive) | -0.158% (inactive)
12 | CC(=O)N1CCN(c2ccc(N=Cc3c(O)n(Cc4ccccc4)c(=O)[nH]c3=O)cc2)CC1 | 344 | 6.8% (inactive) | -13.5% (inactive) | 102% | -9.7% (inactive) | 105% | -0.525 (inactive) | 1.9e-05 (inactive) | 0.00469 (inactive) | 14.1% (inactive) | 22.9% (inactive)
13 | Cc1cccc(-c2cc3nc4c(c(N5CCC6(CC5)OCCO6)n3n2)CCCC4)c1 | 627 | -5.5% (inactive) | 19.8% (inactive) | 116% | -139% (inactive) | 156% | -0.419 (inactive) | 4.7e-05 (inactive) | 0.00699 (inactive) | -1.5% (inactive) | -27.3% (inactive)
14 | Cc1cc(C)c(NC(=O)C2CSCCS2)c(C)c1 (stereo not drawn) | 484 | 4.7% (inactive) | 23.2% (inactive) | 96% | -55.7% (inactive) | 111% | -0.392 (inactive) | -6.2e-05 (inactive) | 0.00428 (inactive) | -3.4% (inactive) | -35.7% (inactive)
15 | CCc1[nH]nc2c1C(c1cccc(OC(=O)N3CCOCC3)c1)C(C#N)=C(N)O2 (stereo not drawn) | 393 | -20.5% (inactive) | -8.9% (inactive) | 98.5% | 9.4% (inactive) | 87.2% | -0.563 (inactive) | -2e-05 (inactive) | 0.00573 (inactive) | 20.6% (inactive) | 22.7% (inactive)
16 | Nc1cc(N)cc(-c2nc3ccccc3o2)c1 | 595 | -1.3% (inactive) | -3.7% (inactive) | 109% | -53.9% (inactive) | 116% | -0.56 (inactive) | -4.4e-05 (inactive) | 0.00618 (inactive) | -12.2% (inactive) | -26% (inactive)
17 | COc1ccc(OC)c(NC(=O)CS(=O)(=O)Cc2nc(-c3ccccc3C)oc2C)c1 | 676 | 1.1% (inactive) | -17.4% (inactive) | 97.7% | -17.6% (inactive) | 110% | -0.587 (inactive) | -1.4e-06 (inactive) | 0.00717 (inactive) | 7.59% (inactive) | 31.4% (inactive)
18 | O=C(CSCc1cnn(-c2ccccc2)c1-n1cccc1)NCC1CCCO1 (stereo not drawn) | 587 | -10% (inactive) | -10.3% (inactive) | 101% | -1.9% (inactive) | 121% | -0.581 (inactive) | -4.7e-05 (inactive) | 0.00606 (inactive) | 2.57% (inactive) | 15.3% (inactive)
19 | COC(=O)CN1C(=O)CC(C)(C)S(=O)c2ccccc21 (stereo not drawn) | 769 | -9.2% (inactive) | 13.9% (inactive) | 82.6% | -44% (inactive) | 98.5% | -0.574 (inactive) | -5.2e-05 (inactive) | 0.00765 (inactive) | 4.76% (inactive) | 22.2% (inactive)
20 | Cc1cc(C)cc(NC(=O)C2CCCN(c3nccc(C)n3)C2)c1 (stereo not drawn) | 373 | -6% (inactive) | -20.4% (inactive) | 115% | -57.3% (inactive) | 117% | -0.463 (inactive) | -8.4e-05 (inactive) | 0.00586 (inactive) | 9.71% (inactive) | 18.5% (inactive)
21 | CCOC(=O)C1CCCN(CC(=O)NC2CC2)C1 (stereo not drawn) | 446 | 1.1% (inactive) | -11.4% (inactive) | 98.9% | -23.9% (inactive) | 101% | -0.318 (inactive) | -7.1e-05 (inactive) | 0.00531 (inactive) | 13.3% (inactive) | 15.3% (inactive)
22 | Cc1cc(=O)n2nc(N3CCCC(C(=O)N4CCN(C)CC4)C3)sc2n1 (stereo not drawn) | 465 | -0.8% (inactive) | 19.6% (inactive) | 92.4% | -186% (inactive) | 126% | -0.313 (inactive) | -3.4e-05 (inactive) | 0.00576 (inactive) | -7.33% (inactive) | 5.83% (inactive)
23 | CCOC(=O)c1cc(NC(=O)SCC(=O)O)c(C)nc1C | 762 | 5.1% (inactive) | -19.7% (inactive) | 111% | -99.8% (inactive) | 128% | -0.484 (inactive) | -3.2e-05 (inactive) | 0.0071 (inactive) | 7.76% (inactive) | 9.57% (inactive)
24 | COc1cc(C)nc(N2CCCC(C(=O)Nc3cccc(Cl)c3Cl)C2)n1 (stereo not drawn) | 395 | 3.6% (inactive) | -14.9% (inactive) | 109% | -0.7% (inactive) | 103% | -0.467 (inactive) | -2.4e-05 (inactive) | 0.00338 (inactive) | 4.19% (inactive) | 21.4% (inactive)
25 | CCCn1c(SCC(=O)N2CCN(c3ccccc3)CC2)nc2ccccc2c1=O | 331 | -8.5% (inactive) | -6.7% (inactive) | 101% | 23.2% (inactive) | 124% | -0.595 (inactive) | 3.4e-07 (inactive) | 0.00536 (inactive) | -9.23% (inactive) | -10.6% (inactive)
26 | C=CCN1C(=O)CS/C1=N/c1nccs1 | 785 | -8.5% (inactive) | 3.5% (inactive) | 107% | -5.5% (inactive) | 101% | -0.459 (inactive) | -1.1e-05 (inactive) | 0.00406 (inactive) | 15.5% (inactive) | 14.3% (inactive)
27 | O=C(c1ccc(-c2ccccc2)cc1)N1CCN(c2ncccn2)CC1 | 332 | -21.2% (inactive) | 11.5% (inactive) | 76% | -38.6% (inactive) | 85.3% | -0.429 (inactive) | -2.4e-06 (inactive) | 0.00541 (inactive) | 2.14% (inactive) | 28.8% (inactive)
28 | Cc1cccc2c1nc(-c1ccccc1)n1cnnc21 | 345 | -10.7% (inactive) | -2.7% (inactive) | 73% | -58% (inactive) | 114% | -0.452 (inactive) | -2.6e-08 (inactive) | 0.00423 (inactive) | -15.9% (inactive) | -12.4% (inactive)
